Results published in PubChem BioAssay (NCATS).
A number with no mark means an inactive call. Inconclusive results are not listed. Where a call stands in place of a potency, no number is given. Activity calls are given as the source filed them. Unless noted, calls follow the shape of the dose curve; as a rule, active = well fitted curve in the direction sought with a large enough effect; inconclusive = small, poorly fitted or top-dose-only effect, or another doubt; inactive = no such curve, though single readings can be large; an effect the other way counts as inactive or inconclusive.

How the values were obtained:
[1] = Cellular Toxicity (caspase-3) BJ (AID 658); conditions: Potency: caspase-3 activation
Procedure, shortened: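 Readout: Caspase-Glo 3/7 luminescence increase in BJ cells after 16 hr treatment at 37 °C. Staurosporine and tamoxifen served as positive controls; AC50 values came from Hill modelling of data normalized to DMSO and 10 uM staurosporine.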

[2] = Cellular Toxicity (caspase-3) MRC-5 (AID 659); conditions: Potency: caspase-3 activation
Procedure, shortened: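 Concentration-dependent caspase 3/7 activation is measured in human normal lung fibroblasts (MRC-5) following 16-hour treatment. AC50 values come from standard Hill-equation modeling of luminescence normalized to DMSO and 10 uM staurosporine.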

[3] = Cellular Toxicity (caspase-3) SK-N-SH (AID 661)
Procedure, shortened: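 Human SK-N-SH neuroblastoma cells, 1500/well, were exposed to compounds for 16 hours at 37 °C. Caspase-Glo 3/7 luminescence was normalized to DMSO (basal) and 10 uM staurosporine (100%), and AC50 came from a Hill fit.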

[4] = Cellular Toxicity (caspase-3) H-4-II-E (AID 663); conditions: H-4-II-E rat hepatoma, scaled: DMSO 0%, 100 µM tamoxifen 100%; at 92.2 µM (top of the series);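 also: cells exposed to compound for 16 hr before readout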
Procedure, shortened: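 Apoptosis induction is scored as increased luminescence from caspase 3/7 substrate cleavage in rat hepatoma H-4-II-E cells exposed to compound for 16 hr. Activity is scaled between DMSO and 100 uM tamoxifen.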

[5] = Cellular Toxicity (caspase-3) Hek293 (AID 664); conditions: HEK293 caspase-3 activation, DMSO = 0%, 100 µM tamoxifen = 100%; at 92.2 µM (top of the series);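 also: cells exposed to compound for 16 h at 37 °C before readout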
Procedure, shortened: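 HEK293 cells in complete medium treated 16 h at 37 °C, then Caspase-Glo 3/7 luminescence read after 20 min at room temperature. Normalized to DMSO and 100 uM tamoxifen; AC50 from Hill fit of concentration-response.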

[6] = Cellular Toxicity (caspase-3) N2a (AID 665);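 also: compound exposure lasted 16 h at 37 °C before readout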
Procedure, shortened: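 Mouse N2a neuroblastoma cells, 1500 per well, treated 16 h at 37 °C in complete medium; caspase-3/7 activity by Caspase-Glo luminescence after 1 h. Normalized to DMSO and 10 uM staurosporine; AC50 from Hill fits.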

[7] = Cellular Toxicity (caspase-3) NIH 3T3 (AID 666);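 also: caspase signal read after 16 h compound exposure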
Procedure, shortened: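 Mouse NIH 3T3 fibroblasts (1000/well) treated 16 h at 37 C; caspase-3/7 activity measured by Caspase-Glo 3/7 luminescence after 20 min. Normalized to DMSO and 100 uM tamoxifen; AC50 from Hill fits.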

[8] = Cellular Toxicity (caspase-3) Renal Proximal Tubule (AID 667); conditions: Potency: caspase-3 activation;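 also: cells exposed to compound for 16 hours at 37 °C before detection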
Procedure, shortened: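 In qHTS format, rat primary proximal tubule cells seeded at 1000 per well are exposed to compounds for 16 hours at 37 °C. An increase in Caspase-Glo 3/7 luminescence indicates caspase activation.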

[9] = Cell Viability - LYMP2-001 (AID 921);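 also: cells exposed to compound for 24 h at 37 °C; nearly all actives have a fitted effect of over 70% in size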
Procedure, shortened: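 qHTS, 1536-well; lymphoblastoid cells, 24 hr compound, 37 C; ATP by CellTiter-Glo, 30 min RT; luminescence; Hill-fit AC50.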

[10] = biological target: Cytochrome P450 2C9 (Homo sapiens) (UniProt P11712); assay: qHTS Assay for Inhibitors and Substrates of Cytochrome P450 2C9 (AID 883); also: nearly all actives have a fitted effect of over 60% in size
Sequence of Cytochrome P450 2C9 (Homo sapiens) (P11712 whole entry, looked up): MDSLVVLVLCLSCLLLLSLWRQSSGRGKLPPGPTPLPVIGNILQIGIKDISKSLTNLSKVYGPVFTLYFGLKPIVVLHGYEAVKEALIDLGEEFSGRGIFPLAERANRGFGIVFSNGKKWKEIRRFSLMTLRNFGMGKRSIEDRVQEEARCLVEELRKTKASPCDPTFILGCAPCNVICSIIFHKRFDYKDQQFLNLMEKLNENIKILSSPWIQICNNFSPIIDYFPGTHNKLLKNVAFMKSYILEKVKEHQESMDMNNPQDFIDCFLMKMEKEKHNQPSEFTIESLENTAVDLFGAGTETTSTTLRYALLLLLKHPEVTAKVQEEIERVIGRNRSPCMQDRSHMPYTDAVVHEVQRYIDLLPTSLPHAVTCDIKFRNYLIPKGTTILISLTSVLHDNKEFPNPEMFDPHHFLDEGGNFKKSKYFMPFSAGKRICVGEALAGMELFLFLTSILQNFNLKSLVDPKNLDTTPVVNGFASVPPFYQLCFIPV
Procedure, shortened: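 Luminescent read-out of deoxyluciferin hydroxylation, normalized to 57uM sulphaphenazole (AC100). Reaction: 10nM enzyme, 100uM Luciferin-H (equal to KM), 25mM KPO4, 10 min compound preincubation, then 60 min with NADPH regeneration, both at 37C.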

[11] = biological target: Cytochrome P450 3A4 (Homo sapiens) (UniProt P08684); assay: qHTS Assay for Inhibitors and Substrates of Cytochrome P450 3A4 (AID 884); also: nearly all actives have a fitted effect of over 50% in size
Sequence of Cytochrome P450 3A4 (Homo sapiens) (P08684 whole entry, looked up): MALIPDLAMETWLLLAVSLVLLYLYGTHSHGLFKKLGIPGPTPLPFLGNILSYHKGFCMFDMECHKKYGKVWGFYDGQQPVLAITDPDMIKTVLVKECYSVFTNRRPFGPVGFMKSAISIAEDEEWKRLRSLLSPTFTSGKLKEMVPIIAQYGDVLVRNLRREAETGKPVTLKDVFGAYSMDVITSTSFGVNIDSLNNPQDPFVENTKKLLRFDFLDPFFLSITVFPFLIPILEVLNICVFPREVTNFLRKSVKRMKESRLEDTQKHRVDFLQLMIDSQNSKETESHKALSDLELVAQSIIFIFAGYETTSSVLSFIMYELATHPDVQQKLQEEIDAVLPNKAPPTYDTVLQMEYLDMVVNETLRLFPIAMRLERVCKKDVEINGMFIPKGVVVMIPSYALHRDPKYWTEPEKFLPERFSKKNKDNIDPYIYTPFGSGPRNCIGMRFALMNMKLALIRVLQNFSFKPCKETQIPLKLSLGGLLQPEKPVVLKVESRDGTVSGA
Procedure, shortened: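 20 nM human CYP3A4 with 25 uM Luciferin-PPXE (at KM) in 200 mM KPO4, preincubated 10 min with compound; NADPH regeneration started a 60 min RT reaction. Luciferin detected by luminescence, normalized to 57 uM ketoconazole as full inhibition.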

[12] = Confirmation and Secondary Assay for Modulators of Hemoglobin Beta Chain Splicing at IVS2 654 locus (AID 910);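 also: HeLa cells stably carrying EGFP split by mutant beta-globin IVS2-654 intron; per-well total GFP intensity by laser scanning cytometry after 2-day treatment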
Procedure, shortened: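 Readout: per-well total peak green fluorescence (488 nm ex, 500–520 nm em) from objects 5–250 µm, reflecting correct splicing of an EGFP-654 reporter. Compounds were applied for 2 days at 37 °C to overnight-plated HeLa EGFP-654 cells; controls were DMSO and 500 nM IVS2-654 PNA.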

[13] = Confirmation and Secondary Assay for Modulators of Hemoglobin Beta Chain Splicing at IVS2 705 locus (AID 930);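 also: HeLa cells stably expressing the EGFP-705 splicing reporter; GFP fluorescence per well restored by corrected splicing of the IVS2-705 intron in EGFP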
Procedure, shortened: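 HeLa IVS2-705 EGFP reporter cells, 500/well, compound 2 d at 37C; correct splicing yields fluorescent EGFP. Control: 500 nM antisense PNA. Read-out: total peak GFP intensity.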

[14] = biological target: Guanine nucleotide-binding protein G(i) subunit alpha-1 (Homo sapiens) (UniProt P63096); assay: qHTS Assay for Inhibitors of RGS12 GoLoco Motif Activity (Green Fluorophore) (AID 879);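 also: negative values mean loss of peptide binding seen as reduced polarization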
Sequence of Guanine nucleotide-binding protein G(i) subunit alpha-1 (Homo sapiens) (P63096 whole entry, looked up): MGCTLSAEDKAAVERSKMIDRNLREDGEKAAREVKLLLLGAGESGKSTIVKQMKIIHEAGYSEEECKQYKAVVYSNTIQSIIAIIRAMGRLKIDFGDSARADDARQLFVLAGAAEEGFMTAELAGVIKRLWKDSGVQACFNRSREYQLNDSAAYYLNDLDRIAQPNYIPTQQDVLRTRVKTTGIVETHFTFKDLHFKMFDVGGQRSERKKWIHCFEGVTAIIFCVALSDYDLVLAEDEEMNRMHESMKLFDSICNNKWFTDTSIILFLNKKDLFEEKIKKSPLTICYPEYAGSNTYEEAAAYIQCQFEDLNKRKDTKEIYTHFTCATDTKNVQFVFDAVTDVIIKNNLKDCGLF
Procedure, shortened: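 Fluorescence polarization assay: 50 nM Gαi1 with 10 nM FITC-labeled RGS12 GoLoco peptide in 10 mM Tris pH 7.5, 150 mM NaCl, 0.1 mM GDP, 0.05% NP40, 10 min at room temperature with compound.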

[15] = biological target: Cytochrome P450 2D6 (Homo sapiens) (UniProt P10635); assay: qHTS Assay for Inhibitors and Substrates of Cytochrome P450 2D6 (AID 891);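 also: luciferin methyl ether substrate demethylated by CYP2D6 with NADPH regeneration; nearly all actives have a fitted effect of over 60% in size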
Sequence of Cytochrome P450 2D6 (Homo sapiens) (P10635 whole entry, looked up): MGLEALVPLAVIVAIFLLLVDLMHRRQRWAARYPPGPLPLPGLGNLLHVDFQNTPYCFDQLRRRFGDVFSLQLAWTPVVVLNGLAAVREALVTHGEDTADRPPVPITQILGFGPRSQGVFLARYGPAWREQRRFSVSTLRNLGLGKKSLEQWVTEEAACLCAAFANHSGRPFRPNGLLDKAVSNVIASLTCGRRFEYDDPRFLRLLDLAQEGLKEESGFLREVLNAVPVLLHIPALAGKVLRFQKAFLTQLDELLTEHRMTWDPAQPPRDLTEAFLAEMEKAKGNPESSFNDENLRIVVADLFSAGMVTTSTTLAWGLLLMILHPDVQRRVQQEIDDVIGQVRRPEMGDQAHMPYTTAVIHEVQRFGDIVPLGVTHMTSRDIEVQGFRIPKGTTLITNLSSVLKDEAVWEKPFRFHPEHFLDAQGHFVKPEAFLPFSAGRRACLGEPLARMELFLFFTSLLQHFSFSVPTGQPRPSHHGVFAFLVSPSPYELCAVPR
Procedure, shortened: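 Human CYP2D6 (5 nM) with 30 uM Luciferin-ME EGE (at Km) in 100 mM KPO4, compound preincubated 10 min, then NADPH regeneration system for 60 min at room temperature. Luciferin read by luminescence; normalized to 1.43 uM quinidine.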

[16] = qHTS Assay for Identification of Small Molecule Antagonists for NFkB Signaling Pathway (AID 895; active = well fitted inhibition curve with a large enough effect in the signal ratio, with a control signal flat, not every such curve was filed as active; the % refers to the signal ratio; also: potency is read from the fitted curve at half-maximal effect)
Procedure, shortened: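 Beta-lactamase reporter read-out (460 and 530 nm emission ratio, 405 nm excitation, 2 hrs substrate loading RT) after 5 hr stimulation with 10 pM TNF alpha in compound-treated NFkB-bla ME-180 cells in low-serum medium.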

[17] = biological target: Cytochrome P450 2C19 (Homo sapiens) (UniProt P33261); assay: qHTS Assay for Inhibitors and Substrates of Cytochrome P450 2C19 (AID 899); also: nearly all actives have a fitted effect of over 60% in size
Sequence of Cytochrome P450 2C19 (Homo sapiens) (P33261 whole entry, looked up): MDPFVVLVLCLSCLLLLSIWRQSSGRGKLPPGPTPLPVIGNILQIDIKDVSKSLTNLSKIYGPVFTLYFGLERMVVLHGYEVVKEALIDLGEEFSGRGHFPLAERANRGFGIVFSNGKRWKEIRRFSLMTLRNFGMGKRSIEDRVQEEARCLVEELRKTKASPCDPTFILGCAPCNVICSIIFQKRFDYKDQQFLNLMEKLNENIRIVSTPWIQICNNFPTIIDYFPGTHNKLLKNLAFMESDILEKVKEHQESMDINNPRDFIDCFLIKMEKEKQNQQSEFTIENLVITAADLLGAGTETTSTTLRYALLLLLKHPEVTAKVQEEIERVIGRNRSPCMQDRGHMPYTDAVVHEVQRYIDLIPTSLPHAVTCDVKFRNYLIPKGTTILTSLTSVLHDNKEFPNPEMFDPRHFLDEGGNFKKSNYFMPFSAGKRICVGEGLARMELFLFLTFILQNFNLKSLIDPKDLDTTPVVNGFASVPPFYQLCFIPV
Procedure, shortened: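 Luminescence readout of luciferin formed from 10uM Luciferin-H EGE (KM level) by 5 nM CYP2C19 in 50mM KPO4. 60 min NADPH-driven reaction at 37C after 10 min compound preincubation; data scaled to 57uM ketoconazole inhibition.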

[18] = qHTS Assay for Identification of Small Molecule Agonists for Thrombopoietin (TPO) Signaling Pathway (AID 917)
Procedure, shortened: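 We measured Glycoprotein IIb promoter–luciferase output in IL-3-starved Ba/F3 murine cells expressing the human TPO receptor after 24 hrs at 37 C with compounds and 26 pM TPO.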

[19] = biological target: Cytochrome P450 3A4 (Homo sapiens) (UniProt P08684); assay: qHTS Assay for Activators of Cytochrome P450 3A4 (AID 885); also: nearly all actives have a fitted effect of over 65% in size
Procedure, shortened: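 Quantitative HTS format: compounds preincubated with 20nM human CYP3A4 and Luciferin-PPXE substrate at KM, reaction started by NADPH regeneration, stopped after 60 min, luciferase luminescence read 20 min later.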

## O=C(N[C@H](CO)[C@H](O)c1ccc([N+](=O)[O-])cc1)C(Cl)Cl
[1]
  Potency: inactive
[2]
  Potency: inactive
[3]
  Potency: inactive
[4]
  caspase-3 activation: 0.675%
[5]
  caspase-3 activation: 1.63%
[6]
  outcome: inactive
[7]
  Potency: inactive
[8]
  Potency: inactive
[9]
  Potency: inactive

## COC(=O)Nc1nc2ccc(C(=O)c3ccccc3)cc2[nH]1
[10]
  outcome: inactive
[11]
  outcome: inactive
[12]
  Potency: inactive
[13]
  Potency: inactive

## NC(=O)c1cccc(N)c1
[14]
  outcome: inactive
[10]
  outcome: inactive
[15]
  Potency: inactive
[16]
  Potency: inactive
[17]
  Potency: inactive
[18]
  outcome: inactive

## CC(C)(C)NC(=O)[C@H]1CC[C@H]2[C@@H]3CC[C@H]4NC(=O)C=C[C@]4(C)[C@H]3CC[C@]12C
[14]
  outcome: inactive

## COc1cc2ncnc(Nc3cccc(Cl)c3)c2cc1OC
[14]
  outcome: inactive
[16]
  Potency: 15.8 µM (active)
[18]
  outcome: inactive

## Cc1ccnc2c1NC(=O)c1cccnc1N2C1CC1
[1]
  Potency: inactive
[2]
  Potency: inactive
[3]
  Potency: inactive
[4]
  caspase-3 activation: 0.892%
[5]
  caspase-3 activation: -0.521%
[6]
  outcome: inactive
[7]
  Potency: inactive
[8]
  Potency: inactive
[11]
  outcome: inactive
[9]
  Potency: inactive

## CC(=O)Oc1ccccc1C(=O)Nc1ncc([N+](=O)[O-])s1
[1]
  Potency: inactive
[2]
  Potency: inactive
[3]
  Potency: inactive
[4]
  caspase-3 activation: -3.94%
[5]
  caspase-3 activation: -8.75%
[6]
  outcome: inactive

## O=C(O)c1cc(=O)[nH]c(=O)[nH]1
[1]
  Potency: inactive
[2]
  Potency: inactive
[3]
  Potency: inactive
[4]
  caspase-3 activation: 0.389%
[5]
  caspase-3 activation: -0.467%
[6]
  outcome: inactive
[7]
  Potency: inactive
[8]
  Potency: inactive
[11]
  outcome: inactive
[9]
  Potency: inactive

## OCc1ccc(-c2nn(Cc3ccccc3)c3ccccc23)o1
[14]
  outcome: inactive
[19]
  outcome: inactive
[16]
  Potency: 8.91 µM (active)
[18]
  outcome: inactive

## CCc1cc(C(N)=S)ccn1
[1]
  Potency: inactive
[2]
  Potency: inactive
[3]
  Potency: inactive
[4]
  caspase-3 activation: -1.43%
[5]
  caspase-3 activation: -3.96%
[6]
  outcome: inactive
[7]
  Potency: inactive
[8]
  Potency: inactive
[12]
  Potency: inactive
[9]
  Potency: inactive
[13]
  Potency: inactive
